Reference: PubChem BioAssay AID1159580 (chemical genetic matrix, 2015)
The campaign covered roughly 5,500 compounds. About 2,000 (36%) were called active. Another 18% or so got no clear call; they are omitted. No stated cut-off is given here; in the data, active means normalized growth mostly below about 0.91 (no sharp cut-off); inconclusive means no clear call, values can overlap the other calls; inactive means mostly above about 0.92. The list shows a part of the results.

Assay: chemical genetic growth profiling, strain panel (AID 1159580);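 further: tested at 20 µM; growth read once vehicle control cultures reached saturation at 30 °C; 1 = growth at the plate median or of vehicle wells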
Conditions: S. cerevisiae deletion strains, growth OD
[1] = locus YAL013W, strain DEP1, stronger effect = lower value
[2] = locus YAL040C, strain CLN3, stronger effect = lower value
[3] = locus YCL061C, strain MRC1 (second series), stronger effect = lower value
[4] = locus YDR150W, strain NUM1, stronger effect = lower value
[5] = locus YDR363W, strain ESC2, stronger effect = lower value
[6] = locus YER002W, strain NOP16, stronger effect = lower value
[7] = locus YGR078C, strain PAC10, stronger effect = lower value
[8] = locus YJR075W, strain HOC1, stronger effect = lower value
[9] = locus YNL175C, strain NOP13, stronger effect = lower value
[10] = locus YNL197C, strain WHI3, stronger effect = lower value
[11] = locus YNL224C, strain SQS1, stronger effect = lower value
[12] = locus YNL322C, strain KRE1, stronger effect = lower value
[13] = locus YOR083W, strain WHI5 (second series), stronger effect = lower value
[14] = locus YPL241C, strain CIN2, stronger effect = lower value

Measured: normalized growth

CNC[C@H](O)c1ccc(O)c(O)c1
inactive: [1] 1.01 | [2] 1.04 | [3] 1 | [4] 1 | [5] 0.993 | [6] 1.01 | [7] 1.02 | [8] 1 | [9] 1.01 | [10] 1.01 | [11] 1.01 | [12] 0.997 | [13] 1.02 | [14] 1

CC(C)NC[C@@H](O)c1ccc(O)c(O)c1
inactive: [1] 0.974 | [2] 1.03 | [3] 0.996 | [4] 1 | [5] 1 | [6] 0.984 | [7] 0.99 | [9] 0.984 | [10] 0.985 | [11] 0.997 | [12] 1.01 | [13] 1.04 | [14] 0.998
active: [8] 1.12 [resistant] | locus YMR307W, strain GAS1, stronger effect = lower value 1.1 [resistant]

CC(C)NC[C@H](O)c1ccc(O)c(O)c1
inactive: [1] 1.01 | [2] 0.998 | [3] 1 | [4] 0.99 | [5] 1 | [6] 1 | [7] 1.01 | [9] 1.02 | [10] 1.01 | [11] 1.01 | [13] 1 | locus YPL055C, strain LGE1, stronger effect = lower value 0.97
